Measurements as given in PubChem BioAssay (EPA / NIEHS).
“And” between values parts separate entries of the source, which are not always exact repeats. Equal values may be shown once. Some compounds were tested as several samples or in several runs, with calls that do not always agree. The source made the active and inactive calls. The calls were made as follows: active = hit-call score of the fitted dose curve at least 0.9, where 1 is the maximum; inactive = score below 0.9.

Experiments:
[1] = ATG_ISRE_CIS: Attagene CIS-FACTORIAL HepG2 Assay for human Interferon Regulatory Factor 1 (IRF1) binding to an Interferon-Stimulated Response Element (ISRE) (AID 2282948); conditions: HepG2 ISRE cis-reporter (Attagene), mRNA transcription readout; actives raise or lower the signal
Summary of the method: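 Endogenous transcription factor activity read as reporter transcript abundance via RT-PCR and capillary electrophoresis. HepG2 cells transiently transfected, 24 h chemical exposure. Gain or loss fitted against DMSO baseline.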

[2] = ATG_M_32_CIS: Attagene CIS-FACTORIAL HepG2 Assay for M32 Transcription Factor (Internal Marker) (AID 2282949); conditions: HepG2 Attagene cis-factorial M32 reporter, mRNA; actives raise or lower the signal;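 also: background control marker of the multiplexed CIS panel rather than a real target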
Summary of the method: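 Transient MRTU transfection of HepG2; 24 h compound treatment; TriZol RNA, oligo(dT) RT, reporter PCR, 6-FAM primer extension, HpaI cut, CE. Gain/loss of signal vs DMSO.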

[3] = ATG_M_06_CIS: Attagene CIS-FACTORIAL HepG2 Assay for M06 Transcription Factor (Internal Marker) (AID 2282950); conditions: HepG2 Attagene CIS-FACTORIAL M06 internal marker reporter; actives raise or lower the signal
Summary of the method: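 Terse: HepG2, transient MRTU transfection (FuGene 6), 24 h dosing; total RNA, oligo(dT) RT, PCR, FAM label, HpaI cut, capillary electrophoresis; bidirectional fit vs DMSO baseline; background-control endpoint.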

[4] = target: Hypoxia-inducible factor 1-alpha (Homo sapiens) (UniProt Q16665); test: ATG_HIF1a_CIS: Attagene CIS-FACTORIAL HepG2 Assay for human Hypoxia Inducible Factor 1 (HIF1A) (AID 2282951); conditions: HepG2 Attagene cis-factorial HIF1a reporter transcription; actives raise or lower the signal
Chain of Hypoxia-inducible factor 1-alpha (Homo sapiens) (Q16665 whole entry, looked up): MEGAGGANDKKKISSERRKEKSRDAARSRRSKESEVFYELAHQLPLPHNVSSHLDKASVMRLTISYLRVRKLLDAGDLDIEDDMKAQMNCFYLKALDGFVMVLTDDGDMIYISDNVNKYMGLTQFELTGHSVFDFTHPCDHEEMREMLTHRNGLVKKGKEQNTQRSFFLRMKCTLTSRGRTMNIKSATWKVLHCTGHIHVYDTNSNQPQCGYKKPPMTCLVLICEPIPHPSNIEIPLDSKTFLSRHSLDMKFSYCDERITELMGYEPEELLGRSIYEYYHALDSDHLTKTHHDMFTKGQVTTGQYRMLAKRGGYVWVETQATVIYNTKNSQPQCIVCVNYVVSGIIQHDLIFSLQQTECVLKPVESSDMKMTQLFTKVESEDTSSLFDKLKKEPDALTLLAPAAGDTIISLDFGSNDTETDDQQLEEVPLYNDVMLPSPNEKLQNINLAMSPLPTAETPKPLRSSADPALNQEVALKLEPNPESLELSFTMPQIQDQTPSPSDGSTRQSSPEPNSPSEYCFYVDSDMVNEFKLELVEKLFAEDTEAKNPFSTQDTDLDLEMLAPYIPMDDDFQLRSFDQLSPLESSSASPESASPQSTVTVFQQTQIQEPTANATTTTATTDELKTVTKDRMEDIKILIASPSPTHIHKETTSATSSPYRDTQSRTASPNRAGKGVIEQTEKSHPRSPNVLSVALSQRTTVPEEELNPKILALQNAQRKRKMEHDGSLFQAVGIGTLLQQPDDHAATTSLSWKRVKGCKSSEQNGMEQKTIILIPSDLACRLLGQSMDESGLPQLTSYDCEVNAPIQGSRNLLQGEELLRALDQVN
Summary of the method: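 Measures endogenous transcription-factor activity through cis-regulated reporter mRNA in HepG2. Cells dosed 24 h; transcripts quantified by RT-PCR with 6-FAM-labelled products separated by capillary electrophoresis; DMSO serves as negative control.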

[5] = target: Hepatocyte nuclear factor 6 (Homo sapiens) (UniProt Q9UBC0); test: ATG_HNF6_CIS: Attagene CIS-FACTORIAL HepG2 Assay for human Hepatocyte Nuclear Factor 6 (HNF6) (AID 2282952); conditions: HepG2 Attagene cis-factorial HNF6 reporter transcription; actives raise or lower the signal
Chain of Hepatocyte nuclear factor 6 (Homo sapiens) (Q9UBC0 whole entry, looked up, the tested form may be a part): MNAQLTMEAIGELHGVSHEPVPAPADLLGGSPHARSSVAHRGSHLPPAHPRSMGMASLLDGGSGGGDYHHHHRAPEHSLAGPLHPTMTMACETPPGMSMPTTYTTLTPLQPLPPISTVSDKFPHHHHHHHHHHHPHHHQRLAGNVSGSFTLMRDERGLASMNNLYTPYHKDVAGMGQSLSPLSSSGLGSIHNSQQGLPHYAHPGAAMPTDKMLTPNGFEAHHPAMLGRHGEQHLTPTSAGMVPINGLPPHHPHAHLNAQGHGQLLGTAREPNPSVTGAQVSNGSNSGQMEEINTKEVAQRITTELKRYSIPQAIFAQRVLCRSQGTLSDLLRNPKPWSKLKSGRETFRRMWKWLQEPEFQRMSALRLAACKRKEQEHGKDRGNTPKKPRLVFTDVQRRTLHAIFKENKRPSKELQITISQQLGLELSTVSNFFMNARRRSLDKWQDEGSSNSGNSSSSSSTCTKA
Summary of the method: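 First, HepG2 cells were transfected with the multiplexed cis reporter library and dosed with chemical for 24 h. Next, RNA was reverse-transcribed, PCR-amplified and fluorescently labelled. Finally, HpaI-digested fragments were read by capillary electrophoresis.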

[6] = target: Heat shock factor protein 1 (Homo sapiens) (UniProt Q00613); test: ATG_HSE_CIS: Attagene CIS-FACTORIAL HepG2 Assay for human Heat Shock Transcription Factor 1 (HSE) (AID 2282953); conditions: HepG2 HSE cis-reporter, Attagene RNA transcription; actives raise or lower the signal
Chain of Heat shock factor protein 1 (Homo sapiens) (Q00613 whole entry, looked up, the tested form may be a part): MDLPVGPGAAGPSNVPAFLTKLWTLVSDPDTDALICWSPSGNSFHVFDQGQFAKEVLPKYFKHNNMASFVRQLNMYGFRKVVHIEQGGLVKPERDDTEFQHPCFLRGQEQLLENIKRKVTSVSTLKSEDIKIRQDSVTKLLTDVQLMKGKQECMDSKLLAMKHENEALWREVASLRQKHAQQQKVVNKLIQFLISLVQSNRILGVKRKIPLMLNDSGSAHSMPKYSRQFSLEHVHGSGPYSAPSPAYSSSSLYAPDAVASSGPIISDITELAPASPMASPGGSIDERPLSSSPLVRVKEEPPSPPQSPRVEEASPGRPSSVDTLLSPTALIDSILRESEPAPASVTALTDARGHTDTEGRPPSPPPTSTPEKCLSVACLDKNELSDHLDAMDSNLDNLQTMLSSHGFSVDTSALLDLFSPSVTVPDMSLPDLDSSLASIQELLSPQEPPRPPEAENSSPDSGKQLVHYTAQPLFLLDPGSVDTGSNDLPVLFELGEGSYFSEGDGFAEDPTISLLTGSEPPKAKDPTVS
Summary of the method: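 Read-out: fluorescence of reporter-specific RT-PCR fragments separated by capillary electrophoresis. HepG2 carrying transfected cis-element reporter units; 24 h dosing; activity fitted in both directions relative to DMSO baseline.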

[7] = ATG_MRE_CIS: Attagene CIS-FACTORIAL HepG2 Assay for human Metal Responsive Element (MRE) (AID 2282954); conditions: HepG2 MRE cis-reporter transcription, Attagene multiplex; actives raise or lower the signal
Summary of the method: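 Readout: capillary electrophoresis of 6-FAM-labelled, HpaI-digested RT-PCR reporter products. System: HepG2 cells carrying transient multiplexed cis reporters, dosed 24 h. Analysis: bidirectional fit, DMSO baseline.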

[8] = ATG_PBREM_CIS: Attagene CIS-FACTORIAL HepG2 Assay for human Phenobarbital-responsive Enhancer Module (PBREM) (AID 2282955); conditions: HepG2 PBREM cis-reporter, Attagene multiplexed transcription; actives raise or lower the signal
Summary of the method: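 Fluorescence of labelled reporter cDNA fragments, resolved by capillary electrophoresis, gives mRNA induction in transfected HepG2 cells treated for 24 h; DMSO serves as negative control and baseline.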

[9] = target: Paired box protein Pax-6 (Homo sapiens) (UniProt P26367); test: ATG_Pax6_CIS: Attagene CIS-FACTORIAL HepG2 Assay for human Paired Box 6 (PAX6) (AID 2282956); conditions: HepG2 CIS-FACTORIAL PAX6 reporter transcription, RNA readout; actives raise or lower the signal
Chain of Paired box protein Pax-6 (Homo sapiens) (P26367 whole entry, looked up): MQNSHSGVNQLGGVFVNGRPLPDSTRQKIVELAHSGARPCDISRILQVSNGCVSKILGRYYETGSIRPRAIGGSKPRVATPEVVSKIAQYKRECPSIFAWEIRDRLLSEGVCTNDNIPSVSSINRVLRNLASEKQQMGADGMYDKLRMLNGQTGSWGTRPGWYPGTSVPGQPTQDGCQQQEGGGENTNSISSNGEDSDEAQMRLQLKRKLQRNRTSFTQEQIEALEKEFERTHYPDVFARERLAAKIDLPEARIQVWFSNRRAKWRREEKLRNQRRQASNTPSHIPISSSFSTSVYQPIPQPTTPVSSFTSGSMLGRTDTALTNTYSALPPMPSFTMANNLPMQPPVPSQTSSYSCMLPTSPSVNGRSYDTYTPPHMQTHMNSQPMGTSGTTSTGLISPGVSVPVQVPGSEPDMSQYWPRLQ
Summary of the method: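 Read-out is reporter transcript level, measured by RT-PCR with fluorescent primer extension and capillary electrophoresis after 24 h dosing of transfected HepG2 cells. Activity in either direction fitted relative to DMSO control.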

[10] = ATG_PXRE_CIS: Attagene CIS-FACTORIAL HepG2 Assay for human Pregnane X Receptor Element (PXRE) (AID 2282957); conditions: HepG2 Attagene CIS-FACTORIAL PXRE reporter, mRNA; actives raise or lower the signal
Summary of the method: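 After a 24 h chemical incubation, total RNA from transfected HepG2 cells was reverse-transcribed and reporter cDNA amplified, FAM-labeled, HpaI-digested and sized by capillary electrophoresis. DMSO served as baseline for bidirectional curve fitting.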

[11] = ATG_PPRE_CIS: Attagene CIS-FACTORIAL HepG2 Assay for human Peroxisome Proliferator-activated Response Element (PPRE) (AID 2282958); conditions: HepG2 PPRE cis-element reporter, Attagene transcription factor profiling; actives raise or lower the signal
Summary of the method: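 Cells are first transfected transiently with the multiplexed reporter library, then dosed for 24 h. Total RNA is reverse-transcribed, amplified, fluorescently end-labeled and HpaI-cut before capillary electrophoresis; activity is fitted bidirectionally against DMSO controls.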

[12] = ATG_RORE_CIS: Attagene CIS-FACTORIAL HepG2 Assay for human RAR-related Orphan Receptor Element (RORE) (AID 2282959); conditions: HepG2 Attagene cis-factorial RORE reporter, mRNA; actives raise or lower the signal
Summary of the method: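 Cells were HepG2 carrying transfected cis-regulated reporter constructs, dosed for 24 hours. Total RNA was reverse-transcribed and reporter cDNA amplified, fluorescently labeled and sized by capillary electrophoresis. Activity was fitted bidirectionally relative to DMSO.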

[13] = ATG_Sox_CIS: Attagene CIS-FACTORIAL HepG2 Assay for human SRY-box transcription factor (SOX) (AID 2282960); conditions: HepG2 Attagene cis-factorial SOX reporter, mRNA; actives raise or lower the signal
Summary of the method: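 Transient MRTU transfection of HepG2; 24 h compound incubation; TriZol RNA, oligo(dT) RT, PCR, 6-FAM primer extension, HpaI cut, CE. Bidirectional fit, DMSO = baseline.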

[14] = target: Transcription factor Sp1 (Homo sapiens) (UniProt P08047); test: ATG_Sp1_CIS: Attagene CIS-FACTORIAL HepG2 Assay for human Specificity Protein 1 (Sp1) (AID 2282961); conditions: HepG2 Sp1 cis-reporter transcription, actives raise or lower the signal
Chain of Transcription factor Sp1 (Homo sapiens) (P08047 whole entry, looked up): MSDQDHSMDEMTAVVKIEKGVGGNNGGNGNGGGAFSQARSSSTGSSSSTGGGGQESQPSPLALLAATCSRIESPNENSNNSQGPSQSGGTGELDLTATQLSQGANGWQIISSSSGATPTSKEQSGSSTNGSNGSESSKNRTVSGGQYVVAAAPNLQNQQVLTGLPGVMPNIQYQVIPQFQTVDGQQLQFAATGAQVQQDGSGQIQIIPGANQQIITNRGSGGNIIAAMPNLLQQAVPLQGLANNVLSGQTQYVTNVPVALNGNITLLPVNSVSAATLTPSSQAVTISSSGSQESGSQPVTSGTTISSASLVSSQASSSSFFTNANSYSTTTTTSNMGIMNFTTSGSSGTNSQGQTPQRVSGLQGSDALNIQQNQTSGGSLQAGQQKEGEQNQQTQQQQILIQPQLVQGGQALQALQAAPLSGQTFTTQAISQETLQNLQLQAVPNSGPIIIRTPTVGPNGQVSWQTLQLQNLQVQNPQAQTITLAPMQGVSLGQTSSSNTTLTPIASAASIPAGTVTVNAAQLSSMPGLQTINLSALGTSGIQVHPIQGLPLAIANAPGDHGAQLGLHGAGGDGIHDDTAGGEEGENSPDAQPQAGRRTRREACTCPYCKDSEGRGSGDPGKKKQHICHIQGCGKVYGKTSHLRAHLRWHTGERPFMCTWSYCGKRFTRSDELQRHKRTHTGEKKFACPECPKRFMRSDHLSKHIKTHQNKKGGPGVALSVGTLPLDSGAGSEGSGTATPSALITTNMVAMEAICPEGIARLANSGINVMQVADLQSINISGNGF
Summary of the method: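 Endogenous Sp1 activity was gauged in human liver HepG2 cells bearing transfected reporter units under a cis-regulating promoter. After 24 h dosing, reporter mRNA was quantified by RT-PCR with capillary electrophoresis, and activity fitted bidirectionally versus DMSO.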

[15] = ATG_SREBP_CIS: Attagene CIS-FACTORIAL HepG2 Assay for human Sterol Regulatory Element Binding (SREBP) (AID 2282962); conditions: HepG2 Attagene cis-factorial SREBP reporter, mRNA; actives raise or lower the signal
Summary of the method: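 Endogenous SREBP activity read as cis-element-driven reporter transcript in transiently transfected HepG2, 24 h post-dosing; quantified via RT-PCR plus capillary electrophoresis of fluorescent fragments. Gain or loss of signal fitted relative to DMSO baseline.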

[16] = target: Signal transducer and activator of transcription 3 (Homo sapiens) (UniProt P40763); test: ATG_STAT3_CIS: Attagene CIS-FACTORIAL HepG2 Assay for human Signal Transducer and Activator of Transcription 3 (STAT3) (AID 2282963); conditions: HepG2, Attagene cis-factorial STAT3 reporter transcription; actives raise or lower the signal
Chain of Signal transducer and activator of transcription 3 (Homo sapiens) (P40763 whole entry, looked up): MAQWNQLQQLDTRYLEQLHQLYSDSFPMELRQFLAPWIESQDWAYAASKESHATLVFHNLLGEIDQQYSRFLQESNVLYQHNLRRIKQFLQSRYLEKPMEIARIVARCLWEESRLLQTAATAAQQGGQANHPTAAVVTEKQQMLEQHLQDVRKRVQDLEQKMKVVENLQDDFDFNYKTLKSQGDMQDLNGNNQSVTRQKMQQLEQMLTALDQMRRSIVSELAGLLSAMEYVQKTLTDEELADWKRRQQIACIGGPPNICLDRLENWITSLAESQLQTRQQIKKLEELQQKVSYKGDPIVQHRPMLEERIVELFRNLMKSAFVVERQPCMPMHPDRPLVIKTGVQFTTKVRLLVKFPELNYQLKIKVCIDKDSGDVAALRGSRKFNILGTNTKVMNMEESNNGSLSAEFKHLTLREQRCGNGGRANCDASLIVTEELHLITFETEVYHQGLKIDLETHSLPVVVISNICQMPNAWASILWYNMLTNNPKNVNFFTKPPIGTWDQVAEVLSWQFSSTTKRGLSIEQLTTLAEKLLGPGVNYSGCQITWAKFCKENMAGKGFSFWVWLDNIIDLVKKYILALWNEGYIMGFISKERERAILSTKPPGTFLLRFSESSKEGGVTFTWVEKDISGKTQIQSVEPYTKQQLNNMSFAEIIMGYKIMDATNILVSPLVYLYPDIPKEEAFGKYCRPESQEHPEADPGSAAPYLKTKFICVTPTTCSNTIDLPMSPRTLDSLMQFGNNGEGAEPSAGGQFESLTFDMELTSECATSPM
Summary of the method: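 Uses human liver HepG2 transiently carrying cis-regulated reporter transcription units. Following 24 h dosing, reporter mRNA induction was detected by RT-PCR and capillary electrophoresis, analysed bidirectionally versus DMSO.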

[17] = ATG_TA_CIS: Attagene CIS-FACTORIAL HepG2 Assay for human TA Basal Promoter (AID 2282964); conditions: HepG2 Attagene CIS-factorial TA basal promoter reporter; actives raise or lower the signal
Summary of the method: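 Transfected HepG2, 24 h compound exposure; RNA → RT-PCR → FAM primer extension → HpaI cut → CE fluorescence. Gain/loss-of-signal fitted against DMSO negative control. Background-control readout.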

[18] = ATG_TCF_b_cat_CIS: Attagene CIS-FACTORIAL HepG2 Assay for human T-Cell-Factor with beta-catenin (TCF/b-cat) (AID 2282965); conditions: HepG2 TCF/beta-catenin cis-reporter transcription, actives raise or lower the signal
Summary of the method: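 In this cis-format system, transfected HepG2 cells report endogenous transcription factor activity. Readout after 24 h exposure is reporter transcript abundance from RT-PCR and capillary electrophoresis, analysed for gain or loss of signal versus DMSO.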

[19] = ATG_TAL_CIS: Attagene CIS-FACTORIAL HepG2 Assay for human TAL Basal Promoter (AID 2282966); conditions: HepG2 Attagene cis-factorial TAL promoter reporter; actives raise or lower the signal;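 also: background control endpoint measuring basal TAL promoter reporter mRNA not a specific factor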
Summary of the method: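 Basal-promoter background-control endpoint from a multiplexed HepG2 reporter panel. Cells were exposed 24 h, then reporter mRNA was read by RT-PCR/CE fluorescence and fitted in both directions relative to DMSO.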

Measured: AC50

N#CN=C(N)N
inactive: [1] | [2] | [3] | [4] | [5] | [6] | [7] | [8] | [9] | [10] | [11] | [12] | [13] | [14] | [15] | [16] | [17] | [18] | [19]

C[C@@H]1C[C@@H]([C@H](O)CC2CC(=O)NC(=O)C2)C(=O)[C@@H](C)C1
inactive: [2] | [3] | [4] | [6] | [7] | [9] | [11] | [12] | [13] | [14] | [15] | [16] | [17] | [19]
active: [4] 119 nM and 22.9 µM | [6] 2.68 µM and 1.53 µM | [11] 27.5 µM | [18] 8.48 µM [middle of 4 runs] | [19] 0.191 µM

C=CCc1ccc(OC)cc1
active: [10] 26.6 µM
inactive: [1] | [2] | [3] | [4] | [6] | [7] | [8] | [9] | [11] | [12] | [13] | [14] | [15] | [16] | [17] | [18]

CC1(C)Cc2cccc(O)c2O1
inactive: [1] | [2] | [3] | [4] | [5] | [6] | [7] | [8] | [9] | [12] | [13] | [14] | [15] | [16] | [17] | [18] | [19]
active: [10] 7.98 µM

O=[N+]([O-])c1c(Cl)c(Cl)cc(Cl)c1Cl
active: [2] 0.0842 µM | [10] 18.2 µM
inactive: [1] | [3] | [4] | [5] | [6] | [7] | [9] | [11] | [12] | [13] | [14] | [15] | [16] | [17] | [18] | [19]

CC(C)c1ccc(CO)cc1
inactive: [1] | [2] | [3] | [4] | [5] | [6] | [7] | [9] | [10] | [11] | [12] | [13] | [14] | [15] | [16] | [17] | [18]

CCC(C)c1cccc(C(C)CC)c1O (centres undefined)
active: [10] 5.61 µM
inactive: [1] | [2] | [3] | [4] | [6] | [7] | [9] | [11] | [12] | [13] | [14] | [15] | [16] | [17] | [18]

CCOP(OCC)OCC
inactive: [1] | [2] | [3] | [4] | [5] | [6] | [7] | [8] | [9] | [10] | [12] | [13] | [14] | [15] | [16] | [17] | [18]

CCCCCCCCSC(=O)Oc1cc(Cl)nnc1-c1ccccc1
inactive: [2] | [3] | [4] | [5] | [6] | [7] | [11] | [12] | [13] | [14] | [15] | [16]
active: [1] 164 µM | [9] 146 µM | [10] 27.1 µM | [17] 124 µM | [18] 170 µM | [19] 71.3 µM
